Results: PubChem BioAssay AID2603 (Johns Hopkins Ion Channel Center, 2010)
Entries with a potency or affinity are not part of this list. Calls of active or inactive are those of the source.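 The calls were made as follows: active = a compound that raises KCNQ2 potassium channel current at -35 mV at one or more tested doses; inactive = no rise at any dose.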

The compounds below were run against Potassium voltage-gated channel subfamily KQT member 2 (Rattus norvegicus) (UniProt O88943) (assay: KCNQ2 channel potentiators, dose response, mechanism study for KCNQ2 potentiator project, cell-based, automated electrophysiology (AID 2603)). Details: KCNQ2-CHO cells, automated patch clamp current potentiation; at 30 µM (top of the series).
Chain of Potassium voltage-gated channel subfamily KQT member 2 (Rattus norvegicus) (O88943 whole entry, looked up): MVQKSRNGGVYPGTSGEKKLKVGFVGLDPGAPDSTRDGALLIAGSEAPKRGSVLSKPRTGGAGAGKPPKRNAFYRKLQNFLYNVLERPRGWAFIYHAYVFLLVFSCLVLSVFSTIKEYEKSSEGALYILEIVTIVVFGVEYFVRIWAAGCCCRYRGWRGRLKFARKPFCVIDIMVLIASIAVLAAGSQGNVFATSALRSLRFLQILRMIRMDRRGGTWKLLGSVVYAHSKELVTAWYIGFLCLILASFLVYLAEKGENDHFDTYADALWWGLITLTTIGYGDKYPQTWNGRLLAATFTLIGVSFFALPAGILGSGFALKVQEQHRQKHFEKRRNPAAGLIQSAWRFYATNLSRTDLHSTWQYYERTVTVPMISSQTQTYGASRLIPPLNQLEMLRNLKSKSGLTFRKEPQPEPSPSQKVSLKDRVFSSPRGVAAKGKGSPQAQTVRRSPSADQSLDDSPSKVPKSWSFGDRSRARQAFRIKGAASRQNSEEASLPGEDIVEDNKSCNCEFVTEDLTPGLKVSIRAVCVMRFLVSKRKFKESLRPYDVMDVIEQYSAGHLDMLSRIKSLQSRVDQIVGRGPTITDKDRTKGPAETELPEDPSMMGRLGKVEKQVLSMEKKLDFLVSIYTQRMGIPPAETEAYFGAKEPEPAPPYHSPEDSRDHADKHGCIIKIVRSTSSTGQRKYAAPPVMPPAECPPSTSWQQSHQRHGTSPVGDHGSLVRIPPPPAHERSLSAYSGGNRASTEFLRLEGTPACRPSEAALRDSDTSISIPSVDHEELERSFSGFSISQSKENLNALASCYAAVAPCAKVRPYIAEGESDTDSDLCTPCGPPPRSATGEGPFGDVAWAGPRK

SMILES | potentiation
CC(C)c1ccc2nc(NC(=O)C3CC3)sc2c1 | 19.3 (inactive)
Nc1cc(N2CCCCC2)c(Cl)cc1[N+](=O)[O-] | 26.9 (inactive)
COc1ccc(C(=O)CCS(=O)(=O)c2ccc(F)cc2)cc1OC | 40.2 (inactive)
CCCCCC/C(C)=C1/SC(=S)NC1=O | 16.9 (inactive)
CC1=C(C(=O)OCC2CCCCC2)C(c2cccc(O)c2)NC(=O)N1 (configuration not stated) | 57
Cc1ccc(C(C2=C(O)CC(C)(C)CC2=O)C2C(=O)CC(C)(C)CC2=O)o1 (configuration not stated) | 35.1 (inactive)
O=C(Cc1ccccc1)Nc1cccc(N2CCCC2)c1 | -3.46 (inactive)
Cc1nn(-c2cccc(C(F)(F)F)c2)c(Cl)c1/C=N/Nc1cccc(C(=O)O)c1 | 20.9 (inactive)
O=C(O)c1cc(NN=C2c3ccccc3-c3ccccc32)ccc1Cl | 81.9
Cc1ccc(C(=O)NC2(O)C(=O)c3ccccc3C2=O)cc1C | 41.3 (inactive)
CC1=C(C)/C(=N\OS(=O)(=O)c2ccccc2)C=CC1=O | 41.9 (inactive)
Oc1c(Br)cc(Br)cc1C=Nc1ccc2[nH]ncc2c1 | -1.83 (inactive)
COc1cc(C)c(C(=O)Oc2cc(C)c(C(=O)O)c(O)c2)c(O)c1 | 72.4
S=C(NCCc1cccc(Cl)c1)NCc1ccccc1 | 41.2 (inactive)
CC1(C)CCc2cc(-c3ccn(S(=O)(=O)c4ccccc4Cl)n3)ccc2O1 | 48.6 (inactive)
O=c1c(O)c(-c2cccs2)oc2ccc(Cl)cc12 | -3.59 (inactive)
CCC(O)(CC)C(=O)N(Nc1ccc(C)cc1)c1ccc(C)cc1 | 62.7
